The record followed here is PubChem BioAssay (EPA / NIEHS).

Experiment [1] has as its target human Esterase Plasma (ES), BCHE (gene 590) (UniProt P06276). The experiment is described as follows: NVS_ENZ_hES: NovaScreen (NVS) Enzymatic Assay for human Esterase Plasma (ES) (AID 2283157; active means hit-call score of the fitted dose curve at least 0.9, where 1 is the maximum). Summed up: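 Esterase from human plasma, cell-free, colorimetric absorbance read 0.25 h after dosing. Screened at 25 uM in duplicate, with threshold-passing chemicals run in concentration-response up to 50 uM; loss of signal fitted versus DMSO.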

The target of experiment [2] is guinea pig Opioid, Kappa 1 Receptor (OpiateK), OPRK1 (gene 100135587) (UniProt P41144). The experiment is described as follows: NVS_GPCR_gOpiateK: NovaScreen (NVS) G Protein-Coupled Receptor Assay for guinea pig Opioid, Kappa 1 Receptor (OpiateK) (AID 2283252; active means hit-call score of the fitted dose curve at least 0.9, where 1 is the maximum;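 further: radioligand displacement from kappa opioid receptor in guinea pig cerebellar membranes; active means reduced radioligand binding relative to DMSO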). Summed up:
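Guinea pig cerebellar membranes, radioligand displacement with filter-based scintillation counting, 2 h after dosing. Primary screen single concentration 25 uM in duplicate; actives retested in concentration series; loss of binding fitted versus DMSO.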

The target in experiment [3] is rat Adrenergic Receptor, Alpha 2 (Adra2), Non-selective Binding, Adra2a (gene 25083) (UniProt P22909). The experiment is described as follows: NVS_GPCR_rAdra2_NonSelective: NovaScreen (NVS) G Protein-Coupled Receptor Assay for rat Adrenergic Receptor, Alpha 2 (Adra2), Non-selective Binding (AID 2283299; active means hit-call score of the fitted dose curve at least 0.9, where 1 is the maximum). Summed up:
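Rat cortical membranes, radioligand competitive displacement read by filter-based scintillation counting 1.25 hours after dosing. Primary screen in duplicate at 25 uM; actives followed up in concentration series.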

Experiment [4] addresses rat Serotonin Transporter (SERT), Slc6a4 (gene 25553) (UniProt P31652). The experiment is described as follows: NVS_TR_rSERT: NovaScreen (NVS) Transporter Assay for rat Serotonin Transporter (SERT) (AID 2283375; active means hit-call score of the fitted dose curve at least 0.9, where 1 is the maximum). Summed up:
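Rat forebrain membranes; radioligand displacement at SERT read by filter-based scintillation counting, 1 h after dosing. Screened in duplicate at 25 uM, actives then run in concentration series; loss of signal versus DMSO baseline.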

Experiment [5] can be described thus: CEETOX_H295R_11DCORT: CeeTox H295R High-throughput Steroidogenesis Assay for 11-Deoxycortisol (11DCORT) (AID 2283432). The conditions noted are these: actives raise or lower the signal. Summed up: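 Human adrenal H295R cells were prestimulated with 10 uM forskolin for 48 h, then exposed to test chemical (0.1% DMSO final) for 48 h. Medium 11-deoxycortisol was quantified by MTBE extraction and HPLC-MS/MS; bidirectional fitting relative to DMSO.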

Experiment [6] is described as follows: CEETOX_H295R_CORTIC: CeeTox H295R High-throughput Steroidogenesis Assay for Corticosterone (CORTIC) (AID 2283437).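 Further: corticosterone secreted into medium quantified by mass spectrometry.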 Conditions: actives raise or lower the signal. Summed up: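 H295R adrenal cells prestimulated 48 hours with 10 uM forskolin, then exposed 48 hours to chemical in 0.1% DMSO. Corticosterone in medium measured by HPLC-MS/MS after MTBE extraction; MTT viability in the same wells; bidirectional fit versus DMSO.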

The nature of experiment [7]: CEETOX_H295R_CORTISOL: CeeTox H295R High-throughput Steroidogenesis Assay for Cortisol (AID 2283438).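 Further: cortisol secreted into medium quantified by LC-MS/MS.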 The conditions noted are these: actives raise or lower the signal. Summed up: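 H295R human adrenal cells were prestimulated 48 h with 10 uM forskolin, then exposed 48 h to test chemical (0.1% DMSO final). Medium cortisol was quantified by HPLC-MS/MS after MTBE extraction; bidirectional fitting relative to DMSO baseline.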

Experiment [8] is described as follows: CEETOX_H295R_DOC: CeeTox H295R High-throughput Steroidogenesis Assay for DOC (AID 2283439). The conditions noted are these: actives raise or lower the signal. Summed up:
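H295R adrenal cells prestimulated 48 h with 10 uM forskolin, then exposed 48 h to test chemical (0.1% DMSO final). Medium 11-deoxycorticosterone extracted with MTBE, quantified by HPLC-MS/MS; bidirectional fit versus DMSO baseline; MTT viability in same wells.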

The target in experiment [9] is mouse Peroxisome Proliferator-activated Receptor gamma (PPARg), Pparg (gene 19016) (UniProt P37238). The experiment is described as follows: ATG_mPPARg_XSP2: Attagene TRANS-FACTORIAL Multi-Species (XSP2) HepG2 Assay for mouse Peroxisome Proliferator-activated Receptor gamma (PPARg) (AID 2283830; active means hit-call score of the fitted dose curve at least 0.9, where 1 is the maximum;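 further: hits are gains in reporter mRNA above DMSO so AC50 marks activation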). Summed up: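 HepG2 cells transiently transfected with GAL4-UAS reporter units for chimeric NR-Gal4 proteins including mouse PPARg, exposed 24 h; medium contained 3 nM 6-alpha-fluorotestosterone and 1.5 nM norgestrel. Reporter mRNA quantified by RT-PCR, HpaI digestion and capillary electrophoresis, vs DMSO.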

Experiment [10] addresses zebrafish Thyroid Hormone Receptor alpha (TRa), thraa (gene 30670) (UniProt Q98867). The experiment is described as follows: ATG_zfTRa_XSP2: Attagene TRANS-FACTORIAL Multi-Species (XSP1) HepG2 Assay for zebrafish Thyroid Hormone Receptor alpha (TRa) (AID 2283832; active means hit-call score of the fitted dose curve at least 0.9, where 1 is the maximum;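 further: actives raise zebrafish TRa-Gal4 reporter transcript above DMSO baseline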). Summed up:
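HepG2 cells transiently transfected with multiplexed GAL4-UAS reporter units expressing chimeric NR-Gal4 proteins; 24 h after dosing, reporter mRNA measured by RT-PCR, FAM labelling, HpaI digestion and capillary electrophoresis; gain of signal versus DMSO baseline.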

The nature of experiment [11]: CEETOX_H295R_11DCORT_noMTC: CeeTox H295R High-throughput Steroidogenesis Assay for 11-Deoxycortisol (11DCORT), maximum tolerated concentration (MTC) filtered results only (AID 2283911). The conditions noted are these: actives raise or lower the signal. Summed up: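 H295R cells were prestimulated 48 h with 10 uM forskolin, then exposed 48 h to chemical (0.1% DMSO final). 11-Deoxycortisol in the medium was measured by MTBE extraction and HPLC-MS/MS, with bidirectional fitting versus DMSO and no MTC filtering of concentrations.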

Experiment [12] is described as follows: CEETOX_H295R_OHPREG_noMTC: CeeTox H295R High-throughput Steroidogenesis Assay for OH-Pregnenolone (OHPREG), maximum tolerated concentration (MTC) filtered results only (AID 2283912). Conditions: actives raise or lower the signal. Summed up:
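H295R cells prestimulated 48 h with 10 uM forskolin, then exposed 48 h to compound (0.1% DMSO). 17alpha-hydroxypregnenolone in medium measured by MTBE extraction and HPLC-MS/MS; bidirectional fit vs DMSO, concentrations not MTT/MTC-filtered.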

Experiment [13] is described as follows: CEETOX_H295R_OHPROG_noMTC: CeeTox H295R High-throughput Steroidogenesis Assay for OH-Progesterone (OHPROG), maximum tolerated concentration (MTC) filtered results only (AID 2283914). The conditions noted are these: actives raise or lower the signal. Summed up: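 H295R cells prestimulated 48 h with 10 uM forskolin, then exposed 48 h to chemical (0.1% DMSO final). 17alpha-hydroxyprogesterone in medium quantified by HPLC-MS/MS after MTBE extraction; bidirectional fitting versus DMSO, concentrations not MTC-filtered.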

A short description of experiment [14]: CEETOX_H295R_CORTISOL_noMTC: CeeTox H295R High-throughput Steroidogenesis Assay for Cortisol, maximum tolerated concentration (MTC) filtered results only (AID 2283916). The conditions noted are these: actives raise or lower the signal. Summed up:
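H295R human adrenal cells prestimulated 48 h with 10 uM forskolin, then exposed 48 h to chemical in 0.1% DMSO; cortisol in medium quantified by HPLC-MS/MS; bidirectional fit vs DMSO baseline, concentrations not MTT-filtered for MTC.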

The nature of experiment [15]: CEETOX_H295R_CORTIC_noMTC: CeeTox H295R High-throughput Steroidogenesis Assay for Corticosterone (CORTIC), maximum tolerated concentration (MTC) filtered results only (AID 2283917). Conditions: actives raise or lower the signal. Summed up: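 H295R adrenal cells pre-stimulated 48 h with 10 uM forskolin, then exposed 48 h to chemical in 0.1% DMSO; corticosterone in medium quantified by HPLC-MS/MS, fitted bidirectionally versus DMSO without MTT-based concentration filtering.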

The nature of experiment [16]: CEETOX_H295R_DOC_noMTC: CeeTox H295R High-throughput Steroidogenesis Assay for DOC, maximum tolerated concentration (MTC) filtered results only (AID 2283918). Conditions: actives raise or lower the signal. Summed up:
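H295R cells prestimulated 48 h with 10 uM forskolin, then exposed 48 h to chemical in 0.1% DMSO. 11-Deoxycorticosterone in medium measured by MTBE extraction and HPLC-MS/MS; bidirectional fit vs DMSO, no MTC filter.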

The nature of experiment [17]: CEETOX_H295R_PROG_noMTC: CeeTox H295R High-throughput Steroidogenesis Assay for Progesterone (PROG), maximum tolerated concentration (MTC) filtered results only (AID 2283920). The conditions noted are these: actives raise or lower the signal. Summed up:
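H295R cells, prestimulated 48 h with 10 uM forskolin, exposed 48 h to chemical in 0.1% DMSO. Medium progesterone quantified by MTBE extraction and HPLC-MS/MS; bidirectional fit versus DMSO, concentrations not MTT-filtered.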

Experiment [18] concerns the target human Beta-secretase (BACE), BACE1 (gene 23621) (UniProt P56817). The experiment is described as follows: NVS_ENZ_hBACE: NovaScreen (NVS) Enzymatic Assay for human Beta-secretase (BACE) (AID 2283140; active means hit-call score of the fitted dose curve at least 0.9, where 1 is the maximum;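 further: hits are inhibitors that reduce fluorescent substrate signal versus DMSO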). Summed up:
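Cell-free fluorescence-intensity assay of recombinant BACE1 expressed in SF9 cells, read 1 hour after dosing. Loss of signal indicates reduced protease activity, fitted relative to DMSO negative control. Primary screen at 25 uM in duplicate; actives followed in concentration series.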

The target of experiment [19] is Estrogen receptor (Homo sapiens) (UniProt P03372). The experiment is described as follows: NVS_NR_hER: NovaScreen (NVS) Nuclear Receptor Binding Assay for human Estrogen Receptor (ER) (AID 2283348; active means hit-call score of the fitted dose curve at least 0.9, where 1 is the maximum). Summed up: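 Radioligand competitive displacement binding to estrogen receptor from MCF7 extract, cell-free; 18 h after dosing, scintillation read-out. Primary screen in duplicate at 25 uM; actives followed up in concentration series; loss of signal vs DMSO.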

In another experiment the test system is DIO3 (gene 1735). The experiment is described as follows: CCTE_GLTED_hDIO3: CCTE's human Deiodinase 3 (DIO3) Inhibition Assay, Great Lakes Toxicology and Ecology Division (GLTED) Lab (AID 2284055; active means hit-call score of the fitted dose curve at least 0.9, where 1 is the maximum;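 further: potency is for inhibition seen as loss of released iodide signal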). Summed up:
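Cell-free assay with human DIO3 enzyme produced by adenovirus expression; enzyme incubated with test chemical for 3 hours. Liberated iodide then measured by Sandell-Kolthoff absorbance; loss of signal versus DMSO baseline indicates inhibition, run in triplicate.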

Records with an inconclusive call do not appear. Some compounds were tested as several samples or in several runs, with calls that do not always agree. Calls of active or inactive are those of the source. How the source made its calls, unless noted: active means hit-call score of the fitted dose curve at least 0.9, where 1 is the maximum; inactive means score below 0.9.

By AC50 is commonly meant the concentration at which the activity in the assay is half-maximal.

Sequence of mouse Peroxisome Proliferator-activated Receptor gamma (PPARg), Pparg (gene 19016) (P37238 whole entry, looked up, the tested form may be a part): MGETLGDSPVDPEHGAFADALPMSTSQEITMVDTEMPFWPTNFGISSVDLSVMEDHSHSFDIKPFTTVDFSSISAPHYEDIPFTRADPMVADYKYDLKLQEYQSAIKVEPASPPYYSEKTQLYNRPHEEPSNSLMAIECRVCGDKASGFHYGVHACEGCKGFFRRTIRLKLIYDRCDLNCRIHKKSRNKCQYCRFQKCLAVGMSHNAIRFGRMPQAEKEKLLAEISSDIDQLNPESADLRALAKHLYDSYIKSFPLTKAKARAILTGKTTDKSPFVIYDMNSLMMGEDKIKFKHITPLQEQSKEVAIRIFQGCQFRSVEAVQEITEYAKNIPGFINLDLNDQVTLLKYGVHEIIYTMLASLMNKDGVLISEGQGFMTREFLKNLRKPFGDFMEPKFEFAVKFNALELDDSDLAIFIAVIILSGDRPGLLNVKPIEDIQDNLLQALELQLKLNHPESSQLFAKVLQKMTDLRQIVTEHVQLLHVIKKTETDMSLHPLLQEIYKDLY
Sequence of zebrafish Thyroid Hormone Receptor alpha (TRa), thraa (gene 30670) (Q98867 whole entry, looked up, the tested form may be a part): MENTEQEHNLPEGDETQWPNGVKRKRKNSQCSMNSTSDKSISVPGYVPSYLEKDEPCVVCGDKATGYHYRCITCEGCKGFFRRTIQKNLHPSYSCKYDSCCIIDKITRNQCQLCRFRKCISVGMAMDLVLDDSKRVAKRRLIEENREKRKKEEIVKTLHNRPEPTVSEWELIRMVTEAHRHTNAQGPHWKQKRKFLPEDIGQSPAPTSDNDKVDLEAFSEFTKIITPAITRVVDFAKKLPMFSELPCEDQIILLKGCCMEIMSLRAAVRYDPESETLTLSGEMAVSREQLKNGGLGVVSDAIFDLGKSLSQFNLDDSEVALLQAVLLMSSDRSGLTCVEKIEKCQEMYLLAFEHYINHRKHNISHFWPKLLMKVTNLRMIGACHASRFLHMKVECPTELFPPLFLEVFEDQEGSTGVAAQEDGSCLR
Sequence of Estrogen receptor (Homo sapiens) (P03372 whole entry, looked up): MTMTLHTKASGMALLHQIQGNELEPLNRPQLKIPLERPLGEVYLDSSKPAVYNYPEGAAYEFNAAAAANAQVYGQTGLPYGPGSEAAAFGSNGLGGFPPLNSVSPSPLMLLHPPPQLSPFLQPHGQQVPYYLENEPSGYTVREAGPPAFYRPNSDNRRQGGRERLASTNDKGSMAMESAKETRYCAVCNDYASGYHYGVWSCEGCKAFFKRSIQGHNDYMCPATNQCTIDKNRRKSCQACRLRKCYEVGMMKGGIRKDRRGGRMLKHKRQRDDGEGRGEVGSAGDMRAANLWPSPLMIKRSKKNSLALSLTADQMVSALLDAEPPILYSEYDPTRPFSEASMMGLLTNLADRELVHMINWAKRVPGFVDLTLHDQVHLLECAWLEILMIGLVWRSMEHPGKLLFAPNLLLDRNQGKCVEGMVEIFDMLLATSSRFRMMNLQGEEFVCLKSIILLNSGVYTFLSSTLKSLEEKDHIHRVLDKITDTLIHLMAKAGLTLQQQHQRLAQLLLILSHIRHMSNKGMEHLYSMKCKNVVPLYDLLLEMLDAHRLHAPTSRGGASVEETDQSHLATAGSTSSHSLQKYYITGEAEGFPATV
Sequence of human Beta-secretase (BACE), BACE1 (gene 23621) (P56817 whole entry, looked up): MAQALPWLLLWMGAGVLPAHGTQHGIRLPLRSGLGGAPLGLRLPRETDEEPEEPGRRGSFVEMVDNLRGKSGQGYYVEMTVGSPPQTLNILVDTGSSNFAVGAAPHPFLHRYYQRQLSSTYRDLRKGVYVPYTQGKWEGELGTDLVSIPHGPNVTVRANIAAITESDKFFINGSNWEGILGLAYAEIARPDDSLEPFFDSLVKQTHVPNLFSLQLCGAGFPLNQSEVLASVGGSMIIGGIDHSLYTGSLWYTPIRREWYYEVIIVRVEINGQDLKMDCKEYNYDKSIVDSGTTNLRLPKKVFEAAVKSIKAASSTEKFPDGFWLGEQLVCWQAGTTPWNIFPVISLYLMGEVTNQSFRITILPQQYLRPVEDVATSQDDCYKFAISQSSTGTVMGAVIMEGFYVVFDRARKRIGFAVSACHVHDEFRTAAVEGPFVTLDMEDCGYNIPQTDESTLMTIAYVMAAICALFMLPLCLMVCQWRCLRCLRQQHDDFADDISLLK
Sequence of rat Adrenergic Receptor, Alpha 2 (Adra2), Non-selective Binding, Adra2a (gene 25083) (P22909 whole entry, looked up): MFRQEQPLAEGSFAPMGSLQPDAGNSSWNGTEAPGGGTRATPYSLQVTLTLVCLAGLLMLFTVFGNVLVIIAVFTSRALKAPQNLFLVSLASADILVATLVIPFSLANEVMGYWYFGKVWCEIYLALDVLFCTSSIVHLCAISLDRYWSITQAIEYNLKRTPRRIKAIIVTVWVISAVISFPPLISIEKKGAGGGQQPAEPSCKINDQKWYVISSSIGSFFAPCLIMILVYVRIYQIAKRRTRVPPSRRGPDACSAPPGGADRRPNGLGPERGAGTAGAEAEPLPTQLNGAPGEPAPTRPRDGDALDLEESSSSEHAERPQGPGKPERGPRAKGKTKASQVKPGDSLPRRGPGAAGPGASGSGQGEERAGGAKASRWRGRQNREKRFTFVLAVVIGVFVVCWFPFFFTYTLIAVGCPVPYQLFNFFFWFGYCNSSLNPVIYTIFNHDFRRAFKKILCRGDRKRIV
Sequence of human Esterase Plasma (ES), BCHE (gene 590) (P06276 whole entry, looked up): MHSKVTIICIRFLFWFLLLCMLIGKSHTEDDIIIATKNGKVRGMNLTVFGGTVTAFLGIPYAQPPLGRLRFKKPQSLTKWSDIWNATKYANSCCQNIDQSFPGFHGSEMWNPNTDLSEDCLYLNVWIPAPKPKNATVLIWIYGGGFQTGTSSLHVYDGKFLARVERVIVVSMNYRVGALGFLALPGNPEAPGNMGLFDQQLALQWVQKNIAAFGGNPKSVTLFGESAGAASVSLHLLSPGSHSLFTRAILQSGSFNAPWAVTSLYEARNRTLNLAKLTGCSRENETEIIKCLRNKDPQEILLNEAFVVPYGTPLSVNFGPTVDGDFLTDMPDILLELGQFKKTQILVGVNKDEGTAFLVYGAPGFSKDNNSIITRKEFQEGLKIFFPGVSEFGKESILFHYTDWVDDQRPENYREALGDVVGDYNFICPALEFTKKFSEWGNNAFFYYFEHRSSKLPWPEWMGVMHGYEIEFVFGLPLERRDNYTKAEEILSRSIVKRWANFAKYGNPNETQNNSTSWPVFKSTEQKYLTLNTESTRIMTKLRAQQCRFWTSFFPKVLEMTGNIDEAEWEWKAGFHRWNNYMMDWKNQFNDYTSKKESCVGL
Sequence of rat Serotonin Transporter (SERT), Slc6a4 (gene 25553) (P31652 whole entry, looked up): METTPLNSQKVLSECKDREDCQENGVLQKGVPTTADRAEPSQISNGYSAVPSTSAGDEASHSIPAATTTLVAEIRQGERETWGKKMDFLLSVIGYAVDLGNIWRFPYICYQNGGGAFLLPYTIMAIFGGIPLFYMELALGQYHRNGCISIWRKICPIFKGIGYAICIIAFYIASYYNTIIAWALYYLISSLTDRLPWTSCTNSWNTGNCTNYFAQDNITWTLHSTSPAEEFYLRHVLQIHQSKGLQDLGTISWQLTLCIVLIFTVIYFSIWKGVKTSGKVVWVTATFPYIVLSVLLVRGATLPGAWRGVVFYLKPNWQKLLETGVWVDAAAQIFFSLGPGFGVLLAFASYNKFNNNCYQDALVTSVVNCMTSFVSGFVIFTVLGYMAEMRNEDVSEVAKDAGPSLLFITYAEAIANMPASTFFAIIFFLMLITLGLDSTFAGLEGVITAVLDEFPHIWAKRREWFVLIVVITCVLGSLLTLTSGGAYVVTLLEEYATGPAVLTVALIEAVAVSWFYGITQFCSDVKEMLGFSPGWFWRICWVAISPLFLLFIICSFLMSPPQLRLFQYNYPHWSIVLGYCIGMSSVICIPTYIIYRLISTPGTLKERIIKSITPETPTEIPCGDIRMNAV
Sequence of guinea pig Opioid, Kappa 1 Receptor (OpiateK), OPRK1 (gene 100135587) (P41144 whole entry, looked up): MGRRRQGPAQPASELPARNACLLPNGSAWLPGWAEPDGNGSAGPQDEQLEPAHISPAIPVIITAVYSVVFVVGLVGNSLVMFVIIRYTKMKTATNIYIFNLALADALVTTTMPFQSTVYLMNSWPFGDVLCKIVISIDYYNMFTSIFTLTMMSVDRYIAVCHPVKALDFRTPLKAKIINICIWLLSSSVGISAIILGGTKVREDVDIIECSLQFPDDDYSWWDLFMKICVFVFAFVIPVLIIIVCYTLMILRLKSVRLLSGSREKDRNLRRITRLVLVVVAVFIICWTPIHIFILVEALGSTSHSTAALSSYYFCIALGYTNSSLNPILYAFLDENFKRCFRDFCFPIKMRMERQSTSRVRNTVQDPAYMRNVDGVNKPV

For the compound `CN(C)CCC(c1ccc(Cl)cc1)c1ccccn1` (stereo unspecified), the half-maximal activity concentration (AC50) is 19.9 µM (active) in experiment [1], 12.7 µM (active) in experiment [2], 13.9 µM (active) in experiment [3] and 2.95 µM (active) in experiment [4].
As for `Cc1cc(O)cc(C)c1Cl`, the result in [5], in [6], in experiment [7], in [8], in [9] and in [10] was inactive. Also, the results for the half-maximal activity concentration (AC50) in experiment [9] and in experiment [10] were 72.9 µM (active) and 100 µM (active), respectively.
Consider `O=C(O)c1ccccc1C(=O)O`, for which the compound was classed as inactive in experiment [11], in experiment [12], in [13], in [14], in experiment [15] and in experiment [16]. In experiment [17], the result was inactive.
`CC(C)CC(=O)CC(C)CC(C)C` (stereo unspecified): in experiment [18], the call was inactive.
`c1cc(N(CC2CO2)CC2CO2)ccc1Cc1ccc(N(CC2CO2)CC2CO2)cc1` (stereo unspecified): the call in experiment [19] was inactive.
Turning to `Sc1nc2ccccc2s1`, the compound was classed as inactive in experiment [11], in experiment [12], in experiment [13], in experiment [14], in [15] and in [16]. In addition, the outcome in experiment [17] was inactive. In addition, the AC50 in the experiment with DIO3 (gene 1735) is 61.3 µM (active).
With `COC(=O)[C@]1(C)CCC[C@@]2(C)[C@H]1CC=C1C=C(C(C)C)CC[C@@H]12`, the concentration at half-maximal activity (AC50) in the experiment with DIO3 (gene 1735) was 36 µM (active).
Take `CCCCCCCCCC/C=C/C1CC(=O)OC1=O` (stereo unspecified): the concentration at half-maximal activity (AC50) in [18] was 45.4 µM (active).
On to `c1ccc(CNc2ncnc3nc[nH]c23)cc1`, for which the call in experiment [5], in [6], in experiment [7] and in experiment [8] was inactive.
Turning to `O=[N+]([O-])c1ccc(ON=Cc2cc(Br)c(O)c(Br)c2)c([N+](=O)[O-])c1`, the outcome in experiment [19] was inactive.
